Screening data deposited in PubChem BioAssay by National Center for Advancing Translational Sciences (NCATS).
Giardia FBPA inh – qHTS Assay for Inhibitors of Fructose-1,6-bisphosphate Aldolase from Giardia Lamblia; A8B2U2; purified Giardia FBPA; Potency, µM (doses to about 59.6 µM), for the others: at the highest dose activity, negative = inhibition, hits mostly inhibitors; actives 0.71% (n = 290,000); AID 2451, 2010; further: nearly all actives have a fitted effect of over 55% in size
Target sequence (A8B2U2 whole entry, looked up): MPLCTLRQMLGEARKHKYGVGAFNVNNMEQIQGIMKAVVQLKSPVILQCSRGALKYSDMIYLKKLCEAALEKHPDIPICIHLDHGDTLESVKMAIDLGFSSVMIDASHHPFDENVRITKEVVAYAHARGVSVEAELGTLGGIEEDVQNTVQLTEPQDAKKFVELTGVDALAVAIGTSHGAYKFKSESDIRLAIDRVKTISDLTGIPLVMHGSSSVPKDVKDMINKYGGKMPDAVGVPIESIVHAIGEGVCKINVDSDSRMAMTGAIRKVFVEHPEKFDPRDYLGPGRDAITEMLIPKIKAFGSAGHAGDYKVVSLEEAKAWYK
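Giardia FBPA (40 nM reagent) was preincubated 10 min at RT with compound (up to 57.5 uM final), then substrate plus GAPDH/TPI/NAD/arsenate coupling system with diaphorase/resazurin was added; resorufin fluorescence (525/598 nm) was read after 20 min.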
RE007 growth inh – qHTS Assay for Inhibitors of the HIV-1 protein Vpr; S. pombe RE007 Vpr strain, BacTiter-Glo ATP luminescence, 24 h; Potency, µM (highest dose often 92.2 µM), without a hit: top-dose activity change, negative = less growth, hits mostly inhibitors; actives 0.21% (n = 360,000); active means well fitted falling curve with a large enough effect; inconclusive means small, poorly fitted or top-dose-only effect; inactive means no such curve, though single readings can be large or run the other way; further: nearly all actives have a fitted effect of over 50% in size
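Fission yeast strain RE007, carrying one chromosomally integrated HIV-1 vpr copy, was seeded at OD 0.01 in PMG+AL medium with 23 nL pinned compound. After 24 h at 30 °C and 99% humidity, viability was read by BacTiter-Glo luminescence.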
LmPK inhibitor – qHTS Assay for Inhibitors of Leishmania Mexicana Pyruvate Kinase (LmPK). Potency, µM (highest dose often 57.5 µM), inactives show top-dose activity change, negative = inhibition, actives largely listed as inhibitors. purified LmPK, Kinase-Glo ATP luminescence, 1 h. actives 0.37% (n = 290,000). AID 1721, 2009
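Purified LmPK (0.1 nM) with 0.5 mM PEP and 0.1 mM ADP in imidazole buffer pH 7.2 with MgCl2/KCl, 1 h at room temperature. ATP formed was read by luciferase luminescence and normalized to no-enzyme and uninhibited controls.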
Tb PYK inh – qHTS of Trypanosoma Brucei Inhibitors. TbPYK enzyme, Kinase-Glo Plus ATP luminescence, 45 min. Potency, µM (top dose mostly 76.8 µM), for inactives: at the highest dose activity, negative = inhibition, usual class: inhibitors. actives 0.12% (n = 410,000). AID 624173, 2012; further: nearly all actives have a fitted effect of over 50% in size
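TbPYK + substrate in 50 mM TEA pH 7.2, 100 mM KCl, 10 mM MgCl2, 0.05% BSA, 0.01% Tween-20; cpd pinned; ADP 130 uM final; 45 min RT; Kinase-Glo Plus 10 min; luminescence endpoint.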
Sm TGR inh – qHTS Assay for the Inhibitors of Schistosoma Mansoni Peroxiredoxins; purified TGR, DTNB reduction, TNB absorbance 405 nm; Potency, µM (top dose mostly 114 µM), for the others: at the highest dose activity change, negative = inhibition, actives largely listed as inhibitors; actives 3% (n = 360,000); further: nearly all actives have a fitted effect of over 60% in size
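Kinetic colorimetric format: TGR-catalysed, NADPH-driven DTNB reduction monitored via TNB absorbance. Enzyme dispensed at 20 nM; compound exposure 15 min at room temperature before reaction start.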
Numbers without * were called inactive; ? = inconclusive; nt = no result shown; [ ] = dose if it differs, or a comment. Compounds with a hit are over-represented: about 3.3% of the library has one in this group of screens. Unless noted, the call rests on the fitted dose curve; in most records, active means well fitted curve in the direction sought with a large enough effect; inconclusive means small, poorly fitted or top-dose-only effect, or another doubt; inactive means no such curve, though single readings can be large; an effect the other way counts as inactive or inconclusive. On the % scale 0 is the no-effect control and ±100 the full control effect; potency means the concentration at half of the fitted maximal effect.

SMILES | Giardia FBPA inh | RE007 growth inh | LmPK inhibitor | Tb PYK inh | Sm TGR inh
Oc1ccc(CNc2cccc(C(F)(F)F)c2)c2cccnc12 | nt | nt | nt | nt | 0.316µM*
CC(Oc1ccc2c(c1)oc(=O)c1ccccc12)C(=O)NCCCN1CCOCC1 (stereo unspecified) | nt | -8.8% | 2.4% | -3.7% | 1.8%
Nc1nc2ccccc2n1/N=C/c1ccc2c(c1)OCO2 | -6.3% | -10.6% | -25.3% | 8.4% | 10.5%
COc1cc(C(=O)CCN2CCC(c3ccccc3)C2)cc(OC)c1OC (stereo unspecified) | -0.5% | ? | -3.7% | -16.8% | 0.282µM*
COc1ccccc1CNC(=O)c1ccc(NS(=O)(=O)c2cccs2)cc1 | -16.0% | 2.6% | -6.0% | 0.0% | -2.2%
CCOc1ccc(CN(C(=O)/C=C/c2ccco2)C2CCS(=O)(=O)C2)cc1 (stereo unspecified) | 11.8% | 12.4% | 7.8% | -11.1% | 4.47µM*
O=C1C(=O)N(Cc2ccco2)C(c2cccc(Cl)c2)/C1=C(\O)c1ccc2c(c1)OCCO2 (stereo unspecified) | 3.0% | 1.7% | 7.2% | -0.6% | 35.5µM*
COC/C=C/C1=CC2=CC(=O)C(C)(OC(=O)c3ccco3)C(=O)C2=CO1 (stereo unspecified) | ? | nt | 2.9% | nt | 3.16µM*
COc1cccc(CN2CCNC(=O)C2CC(=O)O)c1OC (stereo unspecified) | -3.3% | -7.4% | -2.4% | 4.9% | 39.8µM*
CCc1ccc(NC2CC(=O)N(c3ccc(OC)cc3OC)C2=O)cc1 (stereo unspecified) | -7.9% | -10.7% | -0.3% | 9.0% | 35.5µM*
O=C(NCCCN1CCCCCC1)c1cc2c(=O)oc3ccccc3c2s1 | -8.6% | -21.5% | 2.7% | -0.2% | 50.1µM*
O=C(CCN1C(=O)/C(=C/c2ccco2)SC1=S)Nc1ccc(C(=O)O)c(O)c1 | ? | 0.9% | 1.7% | -18.7% | ?
CCOc1ccc(C(=O)CCC(=O)NN2CCCCC2)cc1 | nt | -11.7% | nt | 1.2% | nt
Clc1ccc(OCc2nnc(SCCN3CCCCC3)n2Cc2ccco2)cc1 | 8.2% | -11.3% | 2.0% | -1.7% | 25.1µM*
CNC(=S)Nc1ccc(Cc2ccncc2)cc1 | -0.4% | 5.1% | -2.0% | -2.9% | 39.8µM*
O=C1CC(N2CCC(c3nc4ccccc4[nH]3)CC2)C(=O)N1c1ccccc1F (stereo unspecified) | 1.9% | 35.5µM* | 0.9% | 3.6% | 31.6µM*
Oc1ccc(CN2CCCc3ccccc32)c2cccnc12 | 1.7% | 22.4% | 20.0% | 5.4% | 0.1µM*
CC/C(=N\Nc1cccc2ccccc12)c1c(O)[nH]c(=O)[nH]c1=O | ? | ? | 1.1% | -1.7% | 79.4µM*
CC(=O)Nc1nc2n(n1)C(c1ccc(F)cc1)C=C(c1ccc(Cl)cc1)N2 (stereo unspecified) | nt | nt | nt | 0.3% | 5.3%
O=C(NCCc1ccccc1)C1CCN(S(=O)(=O)N2CCOCC2)CC1 | nt | 14.5% | -2.9% | 4.9% | 1.0%
Cc1nn(C(C)C(=O)NCc2ccccc2)c(C)c1[N+](=O)[O-] (stereo unspecified) | 0.1% | -5.0% | -0.2% | -15.5% | 0.3%
CCNC(=S)Nc1ccc(Cc2ccncc2)cc1 | -1.1% | -11.8% | -2.4% | -2.9% | -16.4%
Cc1nc2ccc(C(C(F)(F)F)(C(F)(F)F)C(F)(F)F)cc2[nH]1 | -15.0% | 28.2µM* | 2.1% | 3.2% | -33.5%
COC(=O)C1=C(C)N(CCc2ccccc2)C(=O)C1(NS(=O)(=O)c1ccc(NC(C)=O)cc1)C(F)(F)F (stereo unspecified) | 12.6% | -3.2% | 7.5% | -5.0% | -22.7%
O=C(Nc1ccc(S(=O)(=O)N2CCCC2)cc1)c1ccc([N+](=O)[O-])o1 | nt | 6.8% | nt | 0.3% | nt
SMILES | Giardia FBPA inh | RE007 growth inh | LmPK inhibitor | Tb PYK inh | Sm TGR inh
CC1(OC(=O)CCc2ccccc2)C(=O)C=C2C=C(c3ccc(C#N)cc3)N(Cc3ccco3)C=C2C1=O (stereo unspecified) | -1.2%[12.9 µM] | -5.8% | -3.2%[11.5 µM] | 0.8% | 35.5µM*
Cc1ccc(C(=O)c2ccc([N+](=O)[O-])cc2)cc1 | 8.7% | -15.0% | 1.8% | -9.9% | -3.7%
Cc1oc(-c2ccccc2F)nc1CS(=O)CC(=O)N1CCC2(CC1)OCCO2 (stereo unspecified) | nt | 11.0%[3.69 µM] | -1.2% | nt | 28.2µM*
Fc1ccc(NCc2n[nH]c(=S)n2Cc2ccccc2)cc1 | 2.0% | 11.0% | ? | 7.08µM* | 2.4%
CCCCCSc1nncc(=O)[nH]1 | 4.9% | 18.4% | 2.6% | -0.6% | -1.5%
CCOc1cc(C2C(C(=O)N3CCCCC3)=C(C)NC3=C2C(=O)CCC3)cc(Br)c1O (stereo unspecified) | -23.9% | 1.1% | 2.1% | -8.6% | 25.1µM*
O=C1C(=O)N(C2CCN(C(=O)c3ccccc3Cl)CC2)CCN1Cc1ccc(F)cc1 | nt | nt | nt | 0.9% | 10.6%
O=C(NCC#CCOCc1ccccc1)c1ccccc1 | -8.8% | 1.5% | -2.0% | 4.1% | 7.08µM*
NS(=O)(=O)c1ccc2ccccc2c1 | 1.1% | 2.7% | 0.1% | -6.9% | -9.2%
COc1ccc2c(c1)c(C(=O)N/N=C/c1cccc(Br)c1)c(C)n2C | 19.9µM* | -11.8% | 1.7% | -6.4% | -0.5%
COc1ccc(C(=O)Nc2c(C)csc2C(=O)O)cc1 | -1.3% | -3.4% | 3.1% | 3.2% | 14.7%
O=C(CC1SC(N2CCOCC2)=NC1=O)Nc1ccc(Cl)cc1 (stereo unspecified) | nt | -10.6% | nt | -2.3% | ?
Cc1cccc2cc(CN(CC3CCCO3)C(c3nnnn3Cc3ccco3)C(C)C)c(=O)[nH]c12 (stereo unspecified) | -6.0% | -1.9% | 3.1% | -9.9% | 50.1µM*
Cc1ccc(S(=O)(=O)NC(=O)Nc2ccc(F)cc2)cc1 | -3.6% | 11.9% | 2.3% | -6.8% | 7.5%
CCc1nc2sc3c(=O)[nH]cnc3c2c2c1CSC(C)(C)C2 | 0.1% | 0.3% | -9.6% | -20.9% | 35.5µM*
CN1CCC(OC(=O)COc2ccc(Br)cc2)CC1 | -3.4% | -7.2% | 4.5% | -0.2% | 20µM*
CCCCOc1ccc(C(=O)N2CCCCC2CCN2CCOCC2)cc1 (stereo unspecified) | nt | nt | nt | -1.9% | 0.0%
COC(=O)c1ccc(CN2CCN(Cc3ccc(C(=O)OC)o3)CC2)o1 | 2.2% | 3.3% | 1.5% | -8.7% | 35.5µM*
CC(=O)Oc1cc2c(C(=O)NCCCN3CCOCC3)c(C)oc2c2ccccc12 | ? | 4.7% | 2.0% | -16.6% | 35.5µM*
Cc1ccc(S(=O)(=O)CCC(=O)Oc2ccc3c(C)cc(=O)oc3c2)cc1 | nt | -25.3% | nt | 0.0% | 22.4µM*
COCCNC(=O)C1CC2Cn3c(nc4cc(Cl)c(Cl)cc43)C2N1C (stereo unspecified) | -2.4% | 0.0% | 2.2% | 1.1% | -30.8%
CN(C)c1cc(-c2ccc(Cl)cc2)oc(=O)c1Cl | -13.2% | 17.9% | 4.4% | 8.4% | -21.2%
O=S(=O)(c1ccc(F)cc1)c1snnc1-c1ccccc1 | ? | -12.1% | 2.2% | 2.2% | 35.5µM*
O=C(CN1CCN(Cc2ccccc2Cl)C1=O)NCc1ccccc1Cl | nt | nt | nt | -1.8% | 5.01µM*
Cc1cc2ccccn2c1C(=O)Nc1ccccc1 | -10.6% | -16.0% | -2.0% | -4.7% | 8.8%
